Out of some 360,000 compounds screened, about 1,400 (0.39%) were called active. The full list was thinned out, with actives kept by preference. A number with no mark means an inactive call. Rule as the data show it: active = inhibition above about 21%; inactive = the rest.

Data on 57 compounds can be found in PubChem BioAssay AID624267 (The Scripps Research Institute Molecular Screening Center, 2012).

In this experiment the target is Receptor-interacting serine/threonine-protein kinase 2 (Homo sapiens) (UniProt O43353). The experiment can be described thus: NOD2-RIPK2 binding disruptors in cells, primary screen, fluorescence, CHO cells, BLA complementation (AID 624267).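 Also: 0% = vehicle only and 100% = reference blocker.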 To be noted: CHO BLA complementation NOD2-RIPK2, CCF4 ratio; at 4.98 µM; stronger effect = higher value.
Receptor-interacting serine/threonine-protein kinase 2 (Homo sapiens), sequence (O43353 whole entry, looked up): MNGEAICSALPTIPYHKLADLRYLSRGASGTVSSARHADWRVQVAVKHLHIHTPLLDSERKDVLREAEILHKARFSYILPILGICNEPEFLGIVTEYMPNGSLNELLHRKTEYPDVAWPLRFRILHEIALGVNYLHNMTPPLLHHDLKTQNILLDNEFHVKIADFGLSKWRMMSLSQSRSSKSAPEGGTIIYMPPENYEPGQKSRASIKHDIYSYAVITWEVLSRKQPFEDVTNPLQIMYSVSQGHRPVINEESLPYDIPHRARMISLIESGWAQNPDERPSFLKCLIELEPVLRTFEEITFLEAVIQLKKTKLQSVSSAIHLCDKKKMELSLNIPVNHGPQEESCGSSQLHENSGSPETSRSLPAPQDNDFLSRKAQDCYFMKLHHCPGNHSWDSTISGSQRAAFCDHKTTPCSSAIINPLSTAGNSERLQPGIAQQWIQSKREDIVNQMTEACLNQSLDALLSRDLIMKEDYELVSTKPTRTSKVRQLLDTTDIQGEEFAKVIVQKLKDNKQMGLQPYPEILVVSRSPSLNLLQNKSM
As for `COc1cccc2sc(N(CCCN(C)C)C(=O)CCS(=O)(=O)c3ccccc3)nc12`, the inhibition is 31.7% (active). The value for `N#Cc1cc([N+](=O)[O-])ccc1NCC1CCCO1` (configuration not stated) was -32.9%. Then `CCN(C(=O)CSc1cccc[n+]1[O-])c1ccccc1`, with 1.91%; and `CCOc1ccc2c(=O)c(-c3ccc4c(c3)OCCCO4)c(C)oc2c1`, with -5.36%; and `O=C1C=C(c2ccc(Cl)cc2)C(=O)N1Nc1ccccc1`, with 34.1% (active). Then `COc1cc2nnn(-c3ccncc3)c2cc1OC`, with -0.06%. Take `CC(C)N(Cc1nnc(-c2ccccc2Br)o1)C(=O)c1cc(Cl)nc2ccccc12`: the inhibition is -10.3%.

`O=S(=O)(c1ccccc1)N(Cc1cccc(F)c1)c1ccccc1`: the inhibition was -10.2%. Then `CS(=O)(=O)N(CC(=O)N1CCCC1)Cc1ccccc1`, with 3.45%; and `CN1CCC[C@@H]1CCO[C@](C)(c1ccccc1)c1ccc(Cl)cc1`, with 14.6%; and `Cc1ccnc(NS(=O)(=O)c2ccc(NC(=O)c3oc4ccccc4c3C)cc2)n1`, with 7.08%. Then `O=C1C(Cl)=C(Oc2ccccc2)C(=O)c2ccccc21`, with 71.7% (active). Then `COCCCNC(=O)CN1CCN(Cc2ccccc2Cl)C1=O`, with 5.43%; and `O=C(CNc1ccccc1N1CCCC1=O)Nc1cc(Cl)ccc1-n1cncn1`, with 4.89%. `CCOc1ccc(-c2nnc3ccc(SC)nn23)cc1`: the inhibition was 9.56%. On to `O=C(CN1CCc2cc3c(cc2C1)OCCCO3)Nc1ccccc1`, for which the inhibition is -9.22%.

Consider `CCOC(=O)C1(Cc2cccc(OC)c2)CCN(Cc2csc(C(C)=O)c2)CC1`, for which the inhibition is -2.05%.

`C=CCNC(=O)COC(=O)c1ccccc1C(=O)N(C)C1CCCCC1`: the inhibition was -6.21%. `COc1cccc(CNC(=O)COC(=O)CN2C(=O)NC3(CCCCC3C)C2=O)c1` (configuration not stated): the inhibition is -6.08%. For `O=C(CNC(=O)OCc1ccccc1)Oc1cc2oc(=O)cc(-c3ccccc3)c2cc1Cl`, the inhibition is 52.2% (active). Then `Nc1cccc2c1C(=O)N(Cc1nnc(-c3ccccc3Br)o1)C2=O`, with 27.5% (active); and `Cc1ccccc1C(=O)NCC(c1ccco1)N1CCc2ccccc21` (configuration not stated), with 7.15%; and `CC(=O)Nc1ccc(CNc2nc(NCCN(C)C)nc3cc(-c4ccccc4)sc23)cc1`, with 11.1%. The value for `COc1cc(/C=C(\C#N)c2nc3c(s2)CC(C)CC3)ccc1O` (configuration not stated) was 23.2% (active); that for `CCO[C@@H]1OC(C(N)=O)=C[C@H](c2ccc(Br)cc2)[C@H]1CCCO` was -17.7%. Then `CCCc1c(C(=O)Nc2ccc(F)cc2)cnn1-c1ccccc1`, with -3.44%; and `C=CCn1c(-c2ccccc2OCC)n[nH]c1=S`, with 0.62%.

Take `CCOc1ccc(/C(O)=C2/C(=O)C(=O)N(Cc3cccnc3)C2c2ccc(N(C)C)cc2)c(C)c1` (configuration not stated): the inhibition was -5.35%. The value for `O=C1C(=O)N(CC2COc3ccccc3O2)c2ccccc21` (configuration not stated) was 22.5% (active). The value for `CCCCN(CCCC)CCCNC(=O)CN1C(=O)COc2ccc(S(=O)(=O)N3CCC(C)CC3)cc21` was -2.68%. For the compound `CC(C)(C)c1nnc(NC(=O)C2c3ccccc3Oc3ccccc32)s1`, the inhibition is 13.8%. In the case of `Fc1ccc(N2N=C(c3cccs3)CC2c2ccco2)c(F)c1` (configuration not stated), the inhibition was -13.7%. As to `O=C(CN1C(=O)NC2(CCCCCC2)C1=O)NCc1cccs1`, the inhibition is 5.08%. The value for `Cc1cc(C)nc(NC(=O)Nc2ccccc2C(F)(F)F)n1` was 7.62%; that for `COc1ccccc1C(=O)NCCC(=O)NC1=NCCS1` was -0.45%. The value for `Cc1ccc2[nH]c(C)c(CCNC(=O)NC3CCCCC3)c2c1` was 10.4%. The value for `O=C(NNC(=O)C1CCC1)c1ccccc1` was -5.53%; that for `COc1ccc(C(C[N+](=O)[O-])n2nc(C)cc2C)cc1` (configuration not stated) was 26.6% (active).

Turning to `Cc1ccc(C(=O)CN2C(=O)NC3(CCOc4ccccc43)C2=O)s1` (configuration not stated), the inhibition was -4.27%. Then `COc1ccc(OC)c(C(C)NC(=S)Nc2ccc(S(=O)(=O)Nc3ncccn3)cc2)c1` (configuration not stated), with 2.38%. Take `CC(Oc1ccccc1)C(=O)Nc1oc(-c2ccco2)c(-c2ccco2)c1C#N` (configuration not stated): the inhibition is -14.4%. Then `Cc1cccc2sc(N(CCCN(C)C)C(=O)CCS(=O)(=O)c3ccccc3)nc12`, with 24.6% (active); and `CCOc1ccccc1C1CC(c2ccccc2)Nc2nc(N)nn21` (configuration not stated), with -8.78%; and `Cn1c(Cc2cccc3ccccc23)nnc1SCC(=O)N1CCN(c2cccc(Cl)c2)CC1`, with 2.05%. The value for `COc1cc(S(=O)(=O)Nc2ncn[nH]2)ccc1Cl` was 3.73%; that for `O=[N+]([O-])c1ccc(CN2CC(N3CC=CC3)CS2(=O)=O)cc1` (configuration not stated) was -11%. Then `CCCc1ccc(-c2csc(NC(=O)Cc3cccs3)n2)cc1`, with 21.1% (active); and `Cc1cccc(C)c1NC(=O)CCS(=O)(=O)c1cccc2nsnc12`, with 7.27%.

For the compound `CC(=O)Oc1cccc(N2C(=O)CC(Nc3ccc(N4CCOCC4)cc3)C2=O)c1` (configuration not stated), the inhibition was -13.9%. Then `O=C(CN1C(=O)NC2(CCOc3ccccc32)C1=O)Nc1cccc([N+](=O)[O-])c1` (configuration not stated), with 5.36%; and `COc1ccc(-c2cc(C(F)(F)F)nc(S(C)(=O)=O)n2)cc1OC`, with 36.7% (active). Then `O=C(c1ccc(O)cc1)c1ccc(C(=O)O)c(C(=O)O)c1`, with 7.45%; and `[O-][n+]1onc2c1CCc1[nH]c(-c3ccccc3)nc1-2`, with -6.67%; and `CCOC(=O)C1=C(C)N(C[C@@H]2CC[C@@H](Cc3ccc(-c4ccccc4)cc3)O2)C(=O)NC1c1ccc([N+](=O)[O-])cc1` (some centres not stated), with 22.2% (active).

As for `COc1ccc(C[C@H]2CN3C(=NC[C@H]3C)N2CCNC(=O)CCC2CCCCC2)cc1`, the inhibition was -3.4%. Then `Cn1c(SCC(=O)NC2CCCCC2)nnc1-c1ccc(N)cc1`, with -8.42%. Then `Cc1cccc(N2O[C@H]3C=CC2CCCC3)n1`, with 9.84%.

For orientation: inhibition means the relative decrease from the control value, in per cent.
